Measured values from ChEMBL document CHEMBL3988442, “University of Dundee, Small-Polar-MMV Screening Library” (2021).
For some of these results: Entries with a potency or affinity are not part of this list.

How the values were obtained:
Design in all cases: scale not given: direction of the effect not stated beside the values
[1] = target: Protein translocase subunit SecA (Escherichia coli (strain K12)) (UniProt P10408); experiment: Assay to Identify E. coli SecA ATPase Inhibitors; type: functional; conditions: 30 µM
[2] = target: T1, Ubiquitin-activating enzyme e1, putative (Leishmania donovani (strain BPK282A1)) (UniProt E9BSI1); experiment: Leishmania donovani Ubiquitin Activating Enzyme (LdE1); type: functional; conditions: 30 µM
T1 sequence (whole entry): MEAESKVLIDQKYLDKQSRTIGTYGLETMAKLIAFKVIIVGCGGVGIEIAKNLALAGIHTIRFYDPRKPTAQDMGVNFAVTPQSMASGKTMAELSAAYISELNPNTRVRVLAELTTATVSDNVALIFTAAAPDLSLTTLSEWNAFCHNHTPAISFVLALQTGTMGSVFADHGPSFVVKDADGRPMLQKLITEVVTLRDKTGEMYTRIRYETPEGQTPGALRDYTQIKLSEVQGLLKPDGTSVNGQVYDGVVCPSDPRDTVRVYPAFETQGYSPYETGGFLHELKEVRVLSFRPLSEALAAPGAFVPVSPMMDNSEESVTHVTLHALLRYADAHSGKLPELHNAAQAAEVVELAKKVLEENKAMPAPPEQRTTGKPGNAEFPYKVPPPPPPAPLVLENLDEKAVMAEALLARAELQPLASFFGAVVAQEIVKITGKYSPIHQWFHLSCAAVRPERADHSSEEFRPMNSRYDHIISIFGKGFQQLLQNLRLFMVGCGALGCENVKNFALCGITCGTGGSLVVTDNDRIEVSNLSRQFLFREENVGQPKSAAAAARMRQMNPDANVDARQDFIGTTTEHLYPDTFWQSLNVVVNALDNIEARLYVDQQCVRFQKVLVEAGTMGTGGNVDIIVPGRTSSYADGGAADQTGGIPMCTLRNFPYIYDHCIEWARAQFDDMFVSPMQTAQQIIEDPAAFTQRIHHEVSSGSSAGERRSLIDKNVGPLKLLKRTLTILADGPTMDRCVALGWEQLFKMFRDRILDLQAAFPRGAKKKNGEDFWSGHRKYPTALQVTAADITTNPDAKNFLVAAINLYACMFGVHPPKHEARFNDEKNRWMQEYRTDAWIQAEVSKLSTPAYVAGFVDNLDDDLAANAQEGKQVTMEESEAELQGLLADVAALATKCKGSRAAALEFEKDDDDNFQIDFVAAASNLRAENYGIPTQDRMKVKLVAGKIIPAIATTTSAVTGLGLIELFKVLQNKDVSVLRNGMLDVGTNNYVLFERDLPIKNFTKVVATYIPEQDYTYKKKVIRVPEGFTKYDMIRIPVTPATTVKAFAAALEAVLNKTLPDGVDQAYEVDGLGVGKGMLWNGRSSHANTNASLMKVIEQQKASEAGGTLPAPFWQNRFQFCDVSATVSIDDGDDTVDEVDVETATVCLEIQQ

[3] = target: AMP-activated protein kinase, AMPK (Homo sapiens) (UniProt P54646+O43741+P54619+Q9UGJ0+Q9Y478+Q13131+Q9UGI9); experiment: AMP-dependent Kinase enzyme assay. An in vitro enzyme assay that detects ADP turnover that is directly proportional to AMPK activity. This uses naive AMPK that is activated during the assay with MK-8722; type: functional; conditions: 30 µM
[4] = target: Sialic acid-binding Ig-like lectin 9 (Homo sapiens) (UniProt Q9Y336); experiment: Hs-Siglec9 ALPHAscreen SOP 20170721; conditions: 10 µM
Trypanosoma cruzi = experiment: Trypanosoma cruzi phosphomannomutase and mannose-1-phosphate guanylyltransferase assay; type: functional; conditions: 10 µM
[5] = target: T2, Arginase-2, mitochondrial (Homo sapiens) (UniProt P78540); experiment: in vitro enzyme assay to detect the production of urea directly proportional to the activity of Arginase II; type: functional; conditions: 33.3 µM; further: in the data most compounds retested in dose-response had high values
T2 sequence (whole entry): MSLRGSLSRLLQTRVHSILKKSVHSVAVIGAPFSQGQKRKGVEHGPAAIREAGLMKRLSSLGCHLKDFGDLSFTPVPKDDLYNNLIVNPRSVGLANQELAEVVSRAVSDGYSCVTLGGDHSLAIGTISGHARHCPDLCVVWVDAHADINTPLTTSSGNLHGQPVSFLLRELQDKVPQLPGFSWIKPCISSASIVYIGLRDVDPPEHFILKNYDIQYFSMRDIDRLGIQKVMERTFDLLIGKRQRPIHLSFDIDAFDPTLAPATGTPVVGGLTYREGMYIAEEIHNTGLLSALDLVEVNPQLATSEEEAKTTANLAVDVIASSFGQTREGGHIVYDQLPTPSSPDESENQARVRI

[6] = target: T3, Proteasome subunit beta (Trypanosoma cruzi) (UniProt O96673); experiment: Trypanosoma cruzi proteasome chymotrypsin-like activity (TcProtChymo) assay.; further: in the data most compounds retested in dose-response had high values; type: functional; conditions: 9.37 µM
T3 sequence (whole entry): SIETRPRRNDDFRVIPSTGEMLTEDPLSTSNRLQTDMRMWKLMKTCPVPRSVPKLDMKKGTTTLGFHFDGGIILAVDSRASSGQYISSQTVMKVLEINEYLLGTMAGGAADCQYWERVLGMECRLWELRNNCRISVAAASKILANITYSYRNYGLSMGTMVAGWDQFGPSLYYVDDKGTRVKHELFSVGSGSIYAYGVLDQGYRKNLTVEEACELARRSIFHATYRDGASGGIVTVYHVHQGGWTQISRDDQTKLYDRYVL

Homo sapiens = organism: Homo sapiens; experiment: To identify inhibition of the IFN signalling (Jak-Stat) pathway via expression of an eGFP reporter gene under the control of an IFN-stimulated response element (ISRE) containing MxA promoter.; type: functional; conditions: 30 µM
[7] = target: T4, Tyrosyl-tRNA synthetase, putative (Trypanosoma cruzi (strain CL Brener)) (UniProt Q4DSP6); experiment: Trypanosoma cruzi tyrosyl tRNA synthetase (TcYRS) _High Tyrosine SOP; type: functional; conditions: 30 µM; further: in the data most compounds retested in dose-response had high values
T4 sequence (whole entry): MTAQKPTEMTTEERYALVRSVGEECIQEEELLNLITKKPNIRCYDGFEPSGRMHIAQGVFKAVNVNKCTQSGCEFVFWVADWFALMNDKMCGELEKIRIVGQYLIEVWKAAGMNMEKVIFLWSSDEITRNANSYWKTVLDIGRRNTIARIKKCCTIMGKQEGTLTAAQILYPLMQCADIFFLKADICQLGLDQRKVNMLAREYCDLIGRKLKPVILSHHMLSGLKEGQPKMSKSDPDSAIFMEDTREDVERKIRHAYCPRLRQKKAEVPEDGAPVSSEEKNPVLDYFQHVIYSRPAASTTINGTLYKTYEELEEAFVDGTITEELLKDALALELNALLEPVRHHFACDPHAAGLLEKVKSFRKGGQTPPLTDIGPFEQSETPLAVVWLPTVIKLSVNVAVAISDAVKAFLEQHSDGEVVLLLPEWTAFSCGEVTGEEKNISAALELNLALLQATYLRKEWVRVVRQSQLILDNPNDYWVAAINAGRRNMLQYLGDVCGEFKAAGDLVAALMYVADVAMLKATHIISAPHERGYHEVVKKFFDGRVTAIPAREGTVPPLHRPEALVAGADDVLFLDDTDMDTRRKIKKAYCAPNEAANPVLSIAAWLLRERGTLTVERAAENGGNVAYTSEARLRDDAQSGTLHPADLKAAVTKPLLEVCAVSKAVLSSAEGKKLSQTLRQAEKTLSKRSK

[8] = target: T4, Tyrosyl-tRNA synthetase, putative (Trypanosoma cruzi (strain CL Brener)); experiment: Trypanosoma cruzi tyrosyl tRNA synthetase (TcYRS) SOP; type: functional; conditions: 30 µM
[9] = target: Chromo domain-containing protein 1 (Saccharomyces cerevisiae (strain ATCC 204508 / S288c) (Baker's yeast)) (UniProt P32657); experiment: ScCHD-1 Enzyme Inhibition Assay; type: functional; conditions: 30 µM; further: in the data most compounds retested in dose-response had high values
Sequence of Chromo domain-containing protein 1 (Saccharomyces cerevisiae (strain ATCC 204508 / S288c) (Baker's yeast)) (P32657 whole entry, the tested form may be a part): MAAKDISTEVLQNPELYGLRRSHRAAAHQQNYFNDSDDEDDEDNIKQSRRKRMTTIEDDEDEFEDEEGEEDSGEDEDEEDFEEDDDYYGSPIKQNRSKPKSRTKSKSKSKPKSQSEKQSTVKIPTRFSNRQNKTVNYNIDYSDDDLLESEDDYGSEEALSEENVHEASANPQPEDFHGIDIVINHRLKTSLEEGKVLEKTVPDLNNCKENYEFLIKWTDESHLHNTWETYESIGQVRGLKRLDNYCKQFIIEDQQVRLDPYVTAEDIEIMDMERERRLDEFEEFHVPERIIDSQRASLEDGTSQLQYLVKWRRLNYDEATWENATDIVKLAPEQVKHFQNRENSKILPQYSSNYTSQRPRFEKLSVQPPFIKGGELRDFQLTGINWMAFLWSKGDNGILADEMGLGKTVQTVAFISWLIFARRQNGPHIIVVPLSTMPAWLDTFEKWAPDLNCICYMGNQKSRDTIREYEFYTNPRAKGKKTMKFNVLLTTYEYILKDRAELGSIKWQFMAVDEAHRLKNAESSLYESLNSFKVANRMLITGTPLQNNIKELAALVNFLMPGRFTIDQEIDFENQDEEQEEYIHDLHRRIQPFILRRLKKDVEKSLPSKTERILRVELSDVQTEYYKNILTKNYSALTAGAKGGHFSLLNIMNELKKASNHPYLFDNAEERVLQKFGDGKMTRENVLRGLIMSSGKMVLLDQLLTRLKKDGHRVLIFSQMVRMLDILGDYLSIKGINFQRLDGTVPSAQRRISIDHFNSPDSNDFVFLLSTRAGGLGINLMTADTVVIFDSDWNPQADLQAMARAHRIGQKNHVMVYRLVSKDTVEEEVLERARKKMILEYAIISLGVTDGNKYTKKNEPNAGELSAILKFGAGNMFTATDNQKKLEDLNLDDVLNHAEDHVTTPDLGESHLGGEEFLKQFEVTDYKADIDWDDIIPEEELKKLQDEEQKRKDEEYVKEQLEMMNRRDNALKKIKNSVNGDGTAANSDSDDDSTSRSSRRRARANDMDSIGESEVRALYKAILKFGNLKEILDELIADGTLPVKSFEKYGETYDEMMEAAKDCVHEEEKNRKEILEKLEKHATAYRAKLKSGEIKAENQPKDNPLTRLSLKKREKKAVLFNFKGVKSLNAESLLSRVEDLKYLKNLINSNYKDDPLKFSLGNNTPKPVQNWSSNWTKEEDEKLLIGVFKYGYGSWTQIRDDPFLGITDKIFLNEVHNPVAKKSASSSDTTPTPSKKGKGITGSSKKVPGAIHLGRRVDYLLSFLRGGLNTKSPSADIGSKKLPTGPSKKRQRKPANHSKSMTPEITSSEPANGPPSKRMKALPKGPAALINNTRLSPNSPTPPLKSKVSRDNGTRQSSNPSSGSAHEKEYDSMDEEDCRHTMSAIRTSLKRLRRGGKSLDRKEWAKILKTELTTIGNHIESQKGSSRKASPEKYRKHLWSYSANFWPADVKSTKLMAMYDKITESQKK

Sequence of Protein translocase subunit SecA (Escherichia coli (strain K12)) (P10408 whole entry): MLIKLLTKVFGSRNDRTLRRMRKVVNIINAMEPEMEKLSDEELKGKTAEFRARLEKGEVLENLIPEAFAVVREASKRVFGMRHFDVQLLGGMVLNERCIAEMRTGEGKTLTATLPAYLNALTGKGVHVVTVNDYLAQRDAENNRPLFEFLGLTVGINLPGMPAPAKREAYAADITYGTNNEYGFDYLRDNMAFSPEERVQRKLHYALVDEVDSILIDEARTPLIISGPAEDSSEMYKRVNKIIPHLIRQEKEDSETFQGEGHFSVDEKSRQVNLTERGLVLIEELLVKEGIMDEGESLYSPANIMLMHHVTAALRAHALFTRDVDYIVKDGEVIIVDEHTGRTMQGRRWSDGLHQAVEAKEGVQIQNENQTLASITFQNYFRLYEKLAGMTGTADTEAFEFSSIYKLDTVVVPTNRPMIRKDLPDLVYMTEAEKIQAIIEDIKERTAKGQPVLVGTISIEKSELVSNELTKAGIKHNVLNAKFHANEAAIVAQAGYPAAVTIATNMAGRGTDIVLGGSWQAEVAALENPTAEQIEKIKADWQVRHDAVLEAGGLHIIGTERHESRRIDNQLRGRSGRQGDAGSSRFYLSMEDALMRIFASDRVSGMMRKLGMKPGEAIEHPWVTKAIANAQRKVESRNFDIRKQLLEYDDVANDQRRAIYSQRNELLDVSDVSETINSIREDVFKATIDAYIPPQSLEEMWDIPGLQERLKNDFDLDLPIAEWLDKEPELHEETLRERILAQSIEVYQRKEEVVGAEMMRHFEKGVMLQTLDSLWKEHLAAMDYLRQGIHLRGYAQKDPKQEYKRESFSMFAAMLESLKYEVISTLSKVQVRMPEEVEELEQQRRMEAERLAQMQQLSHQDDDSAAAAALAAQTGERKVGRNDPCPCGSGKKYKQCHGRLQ
Sequence of Sialic acid-binding Ig-like lectin 9 (Homo sapiens) (Q9Y336 whole entry): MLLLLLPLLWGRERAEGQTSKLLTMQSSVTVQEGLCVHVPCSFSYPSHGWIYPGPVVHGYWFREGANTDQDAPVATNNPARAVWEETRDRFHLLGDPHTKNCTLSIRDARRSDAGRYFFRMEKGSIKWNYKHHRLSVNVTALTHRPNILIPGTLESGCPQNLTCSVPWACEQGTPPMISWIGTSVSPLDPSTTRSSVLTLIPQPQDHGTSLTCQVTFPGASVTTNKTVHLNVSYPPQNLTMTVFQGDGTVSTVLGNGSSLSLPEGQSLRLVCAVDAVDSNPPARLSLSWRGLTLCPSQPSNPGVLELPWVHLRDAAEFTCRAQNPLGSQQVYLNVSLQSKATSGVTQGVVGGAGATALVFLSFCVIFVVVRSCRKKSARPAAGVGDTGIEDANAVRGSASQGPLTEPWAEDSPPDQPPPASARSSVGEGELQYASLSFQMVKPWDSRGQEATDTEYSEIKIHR

Structure (SMILES)	Percent Effect [1]	Percent Effect [2]	Percent Effect [3]	Percent Effect [4]	Percent Effect (Trypanosoma cruzi)	Percent Effect [5]	Percent Effect [6]	Percent Effect (Homo sapiens)	Percent Effect [7]	Percent Effect [8]	Percent Effect [9]
Cc1cnn(C2CCCN(C(=O)c3ccnc(N(C)C)c3)C2)c1 (stereo unspecified)	-0.378%	19%	-4.04%	-2.57%	-1.54%	0.645%	10.3%	19.4%	1.04%	5.06%	-31.1%
CC(=O)Nc1nc(C2CCN(C(=O)c3cccnc3)CC2)cs1	-6.73%	21.3%	0.538%	3.28%	2.36%	-2.56%	12.1%	5.76%	5.32%	19.2%	-2.51%
CCn1c(Cn2cncn2)nnc1C1CCN(Cc2ccncc2)CC1	-5.1%	5.41%	-3.24%	1.13%	-0.489%	2.73%	4.72%	-4.54%	9.68%	21%	-2.94%
CN(CCOc1cccc(CNC(=O)C2CC2)c1)C1CCOCC1	-3.16%	0%	2.77%	-1.13%	4.44%	3.33%	-3.45%	-3.27%	-0.529%	2.44%	0.329%
COCc1nc(N(C)C)ncc1C(=O)Nc1ccn(C)n1	-6.73%	12%	-5.52%	4.28%	1.38%	-7.22%	5.36%	0.526%	4.23%	10.3%	-10.2%
CCOc1ccc(C2CC(=O)Nc3c2c(=O)nc2sccn32)cc1 (stereo unspecified)	-6.79%	17.3%	-2.62%	8.5%	1.97%	-6.51%	9.06%	7.35%	4.23%	7.69%	-13.3%
COCCN1CCN(CCS(=O)(=O)C(F)(F)F)CC1C (stereo unspecified)	-3.49%	8.11%	-8.33%	4.35%	-3.62%	-4.25%	0.179%	25.8%	2.97%	11%	9.67%
CNS(=O)(=O)c1cccc(C(C)NCc2cccc(OC)c2)c1 (stereo unspecified)	-3.08%	-5.41%	4.16%	-2.94%	-4.3%	-0.417%	4.31%	11.2%	0%	-8.54%	-3.26%
CN1CCN(C(=O)NC2CC2)Cc2cccnc21	-0.328%	10.7%	-1.13%	3.38%	-1.35%	-23.5%	12%	-4.24%	6.25%	25%	-7.54%
Cc1cc(C)n(CC2CN(Cc3nc(-c4ccoc4)no3)CCO2)n1 (stereo unspecified)	-0.455%	16.2%	-10.1%	0.775%	6.51%	-2.81%	5.22%	7.72%	3.45%	18.5%	-11.6%
c1cnn(CC2CN(c3ncnc4ccsc34)CCO2)c1 (stereo unspecified)	-5.02%	2.7%	14.2%	-3.02%	-4.69%	0.833%	19.5%	69.8%	4.95%	11%	0.323%
